Results as given in publication PMC4336329 (PLoS ONE, 2015).
The whole screen tested about 310,000 compounds, of which about 2,200 (0.71%) showed an effect of 50% or more. Effects have a minus sign here. For the sample, strong results were picked, then their nearest neighbours and some compounds at random.

What follows are molecules tested against human ether-à-go-go-related gene (hERG) potassium channel (human, UniProt Q12809) (assay: primary screen, population patch clamp on CHO cells stably expressing hERG; higher = less effect of the substance).
Chain of human ether-à-go-go-related gene (hERG) potassium channel (Q12809 whole entry, looked up): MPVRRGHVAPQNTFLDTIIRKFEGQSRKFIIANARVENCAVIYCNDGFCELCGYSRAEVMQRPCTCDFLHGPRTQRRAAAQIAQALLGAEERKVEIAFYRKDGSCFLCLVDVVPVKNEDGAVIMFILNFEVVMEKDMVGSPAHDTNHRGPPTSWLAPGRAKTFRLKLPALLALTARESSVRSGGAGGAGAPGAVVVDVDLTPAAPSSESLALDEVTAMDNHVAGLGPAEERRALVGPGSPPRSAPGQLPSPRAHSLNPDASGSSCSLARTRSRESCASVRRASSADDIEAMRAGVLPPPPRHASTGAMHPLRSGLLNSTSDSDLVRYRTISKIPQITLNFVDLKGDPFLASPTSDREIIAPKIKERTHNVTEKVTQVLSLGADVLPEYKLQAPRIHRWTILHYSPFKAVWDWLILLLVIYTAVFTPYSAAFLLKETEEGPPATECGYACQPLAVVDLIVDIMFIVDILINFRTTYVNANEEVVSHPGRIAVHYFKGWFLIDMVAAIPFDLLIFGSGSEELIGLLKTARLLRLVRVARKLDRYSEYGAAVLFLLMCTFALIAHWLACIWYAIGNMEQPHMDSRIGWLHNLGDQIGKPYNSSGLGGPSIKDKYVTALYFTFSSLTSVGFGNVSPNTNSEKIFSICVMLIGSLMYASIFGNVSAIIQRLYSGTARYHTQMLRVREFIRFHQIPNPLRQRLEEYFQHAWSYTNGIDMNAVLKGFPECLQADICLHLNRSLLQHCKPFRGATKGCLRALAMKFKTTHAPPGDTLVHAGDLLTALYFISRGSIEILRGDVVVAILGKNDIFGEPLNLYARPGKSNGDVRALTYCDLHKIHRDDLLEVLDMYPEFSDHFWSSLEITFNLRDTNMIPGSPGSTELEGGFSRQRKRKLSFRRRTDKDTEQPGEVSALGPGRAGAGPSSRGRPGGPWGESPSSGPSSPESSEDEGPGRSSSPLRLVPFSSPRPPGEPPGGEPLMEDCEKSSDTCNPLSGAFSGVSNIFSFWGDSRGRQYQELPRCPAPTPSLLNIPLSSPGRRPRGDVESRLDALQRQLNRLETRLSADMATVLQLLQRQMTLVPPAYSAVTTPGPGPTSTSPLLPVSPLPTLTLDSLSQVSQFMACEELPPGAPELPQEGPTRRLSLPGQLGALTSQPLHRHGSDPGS

Row | Compound | hERG current change (%, negative = inhibition) at 1uM [%]
1 | COc1ccc(CN2CCC(Oc3cc(C(=O)NC4CC4)ccc3OC)CC2)c(O)c1 | -87.5
2 | Cc1ccc(C(=O)OCC(=O)Nc2ccc(S(N)(=O)=O)cc2)c(O)c1 | 7.79
3 | COc1ccc(N2CCN(C(=O)/C=C/c3ccco3)CC2)cc1 | 6.52
4 | CCN(CC)S(=O)(=O)c1ccc(Cl)c(C(=O)Nc2nncs2)c1 | 15.1
5 | C[C@@H]1CN=C2N(CCNC(=O)CCC3CCCCC3)[C@H](Cc3ccc(O)cc3)CN21 | 7.9
6 | Fc1cccc(Cc2noc(CN3CCCCC3CCc3ccccn3)n2)c1 (stereo not shown) | 13.2
7 | COc1ccccc1C(=O)Nc1ccnn1C1CCN(Cc2cnn(C)c2)CC1 | -27
8 | CCCCOc1ccc(CN(C)c2ncnc(N)n2)cc1 | -1.16
9 | Cc1cc(C(=O)NC2CC(C)(C)Cc3c2cnn3-c2cccc(F)c2)n(C)n1 (stereo not shown) | 3.12
10 | CC(Nc1nc(N2CCCCC2)nc2ccccc12)c1ccccc1 (stereo not shown) | -14.4
11 | CCc1ccc(NC(=O)CN2CCC(C(=O)c3ccc(OC)cc3)CC2)cc1 | -3.64
12 | c1ccc(-c2c(-c3ccccc3)n(Cc3ccco3)c3ncnc(NCCCn4ccnc4)c23)cc1 | -9.73
13 | CCCOC(=O)c1cc(-c2ccc(C=O)o2)ccc1Cl | 3.2
14 | O=C(CCN1CCN(c2ccccc2F)CC1)Nc1ccc(F)cc1 | 14.4
15 | C=CCOc1ccccc1CN1CCC(Oc2cc(C(=O)NC3CC3)ccc2OC)CC1 | -66.6
16 | CC1(c2nnc(-c3ccncc3)o2)CC(c2cccc(Cl)c2)=NO1 (stereo not shown) | 13.4
17 | Cc1cc(Br)ccc1OCCN1CCCC1.O=C(O)C(=O)O | -7.85
18 | COCCNC(=O)C(c1cccs1)N(C(=O)Cn1nnc2ccccc21)c1ccccc1 (stereo not shown) | 2.32
19 | CN(C)CCCN(C(=O)COc1ccc(Cl)cc1)c1nc2c(F)cccc2s1.Cl | -16.9
20 | c1ccc(-c2nnc3sc(-c4csc5c4CCCC5)nn23)cc1 | 4.3
21 | CC1OC2(OC1C)C(=O)Nc1ccccc12 (stereo not shown) | 6.93
22 | COc1cc(NC(=O)c2sc3nc(C)nc(N4CCOCC4)c3c2C)cc(OC)c1OC | 30.1

Row | Compound | hERG current change (%, negative = inhibition) at 1uM [%]
23 | O=C(NCc1ccon1)c1ccc(OC2CCN(CCc3ccccc3)CC2)cc1 | -26
24 | COC(=O)C1=C(N)Oc2cc(C)[nH]c(=O)c2C1c1ccccc1OC (stereo not shown) | 9.49
25 | CCN(CC)CCNC(=O)c1cc(-c2ccco2)nc2ccccc12.Cl | -55
26 | Cc1ccc2nc3c(cc(C(=O)NC4CCCCC4)c(=N)n3C3CCCCC3)c(=O)n2c1 | -72.7
27 | Cl.OCCN1CCN(c2nc(NCc3ccco3)c3ccccc3n2)CC1 | -39.4
28 | Nc1nc(CN2CCN(c3ccccn3)CC2)nc(Nc2ccc(Cl)cc2)n1 | -56.2
29 | CCCn1c(=N)n(CC(O)COc2cccc(C)c2)c2ccccc21.Cl (stereo not shown) | -60
30 | Cc1oc(-c2cccc(Cl)c2)nc1CN1CCC(C(=O)NCc2cccnc2)CC1 | -13
31 | CCN(CC1CCCN(CCc2cccc(F)c2)C1)C(=O)c1cc2ccccc2o1 (stereo not shown) | -64.7
32 | Cn1c(=O)[nH]c(=O)c2c1nc(N1CCN(Cc3ccccc3)CC1)n2CCCc1ccccc1 | -22
33 | CC(C)Cc1ccc(CN2CCCC(NC(=O)c3ccnn3C)C2)cc1 (stereo not shown) | -50.4
34 | S=C(NC1CCCCC1)N1CCN(C/C=C/c2ccccc2)CC1 | 3.77
35 | Cc1cccc(OCC(O)Cn2c(=N)n(CCN3CCCCC3)c3ccccc32)c1.Cl (stereo not shown) | -59.8
36 | COc1ccc(-c2cc(C(=O)NCCc3ccc(S(N)(=O)=O)cc3)c3ccccc3n2)cc1 | 11.6
37 | CCCCNC(=O)COC(=O)c1ccc(C)c(NC(=O)c2ccco2)c1 | 11.3
38 | CN1CCC(=NOc2ccc([N+](=O)[O-])cc2)CC1 | -56
39 | COc1cccc(CCNC(=O)c2ccc(OC)c(OC3CCN(C(C)C)CC3)c2)c1 | -2.35
40 | Cc1ccc(P(=S)(c2ccc(C)o2)N2CCOCC2)o1 | 3.25
41 | CCN1CCN(CCNC(=O)Nc2ccc([N+](=O)[O-])cc2)CC1 | 13.2
42 | COc1ccc(CN(C)CC(O)COC(c2ccccc2)c2ccccc2)c(OC)c1OC (stereo not shown) | -43.6
43 | Nc1nc(CN2CCN(C(=O)c3ccco3)CC2)nc(Nc2cccc(Cl)c2)n1 | -76.3
